BAZ2B inh: blocks human BAZ2B; Q9UIF8; AlphaScreen BAZ2B-H3K14Ac peptide displacement; Potency, µM (top dose mostly 114 µM), usual class: inhibitors; hit rate 4.4% among 360,000; also: nearly all actives have a fitted effect of over 60% in size
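Complex of BAZ2B and biotin-H3K14Ac (50 nM apiece) forms over 30 min at RT, then faces library compounds up to 110 uM for another 30 min; AlphaScreen beads added, 20 min dark incubation, luminescence read.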
Sfp PPTase inh: inhibitors of Bacillus subtilis Sfp phosphopantetheinyl transferase | Q9F4F7 | Biochemical Sfp PPTase activity, qHTS | Potency, µM, hits mostly inhibitors | hit rate 3.5% among 310,000 | AID 1490;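 also: the enzyme is Sfp with the accession as filed and its product quenches rhodamine fluorescence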
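Compounds were incubated with enzyme (final 15 nM) for 15 min at room temperature before substrate addition started the reaction. Fluorescence at 525 nm excitation, 598 nm emission was recorded immediately and after 30 minutes.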
JMJD2A Tudor: JMJD2A Tudor domain (human) inhibition | O75164 | AlphaScreen JMJD2A-Tudor / H3K4me3 peptide binding | Potency, µM (series often up to 114 µM), most hits filed as inhibitors | hit rate 4.4% among 390,000; also: nearly all actives have a fitted effect of over 50% in size
ALOX12 inh: inhibitors of human 12S-lipoxygenase ALOX12 | purified 12hLO, xylenol orange hydroperoxide absorbance | Potency, µM (titrated, usually from 108 µM), hits mostly inhibitors | hit rate 1.1% among 580,000
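Purified human 12hLO (150 nM final) in 25 mM Hepes, 0.01% Triton X-100, pH 7.0 was preincubated 15 min at room temperature with compound. Then 40 uM arachidonic acid was added, 30 min. Hydroperoxide was read by Fe-XO absorbance ratio 573/405 nm.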
HP1b chromo inh: inhibitors of HP1-beta chromodomain binding to methylated histone tails. hit rate 0.56% among 390,000. Potency, µM (series often up to 114 µM), actives largely listed as inhibitors. AlphaScreen HP1-beta / biotin-H3K9me3 peptide binding; also: nearly all actives have a fitted effect of over 70% in size
Target sequence (P83916 whole entry, looked up): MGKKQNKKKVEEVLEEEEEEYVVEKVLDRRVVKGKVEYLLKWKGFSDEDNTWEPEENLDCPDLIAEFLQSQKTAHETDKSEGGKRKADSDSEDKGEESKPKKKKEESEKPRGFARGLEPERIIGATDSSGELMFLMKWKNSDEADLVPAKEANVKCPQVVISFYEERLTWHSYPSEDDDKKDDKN
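HP1-beta protein (50 nM final) preincubated 30 min at room temperature with biotinylated H3(1-18)K9me3 peptide (50 nM) in PBS pH 7.4, 0.01% Tween-20, then compound added for 30 min. AlphaScreen streptavidin donor/nickel chelate acceptor beads (10 ug/mL final), 30 min dark, luminescence read.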
G9a inh: blocks human histone lysine methyltransferase G9a. Q96KQ7. G9a H3K9 monomethylation, AlphaScreen, 2 h. Potency, µM (doses to about 102 µM), usual class: inhibitors. hit rate 8.8% among 350,000. AID 504332; also: nearly all actives have a fitted effect of over 75% in size
Target sequence (Q96KQ7 913-1193 limits assumed): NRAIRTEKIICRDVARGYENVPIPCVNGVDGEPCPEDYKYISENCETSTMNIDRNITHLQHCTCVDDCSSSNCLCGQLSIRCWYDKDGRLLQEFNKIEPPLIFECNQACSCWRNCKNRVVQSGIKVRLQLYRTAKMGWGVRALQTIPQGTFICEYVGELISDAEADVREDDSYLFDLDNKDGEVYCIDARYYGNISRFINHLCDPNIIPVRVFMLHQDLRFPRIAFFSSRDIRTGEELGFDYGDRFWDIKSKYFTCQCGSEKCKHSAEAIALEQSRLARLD
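Compounds were preincubated with 20 nM G9a for 15 min, after which biotinylated H3K9 peptide (500 nM) and SAM (20 uM) started a 2 h room-temperature reaction. Monomethylated product was quantified by antibody-based AlphaScreen chemiluminescence.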
Hits are given with their value; – = inactive; ? = inconclusive; · = not tested or not shown; [ ] = another dose, or the depositor's remark. The list is not random: actives were taken first. Their share in the collection is about 8.7%. Calls follow the shape of the dose curve; as a rule, active = well fitted curve in the direction sought with a large enough effect; inconclusive = small, poorly fitted or top-dose-only effect, or another doubt; inactive = no such curve, though single readings can be large; an effect the other way counts as inactive or inconclusive.

SMILES | BAZ2B inh | Sfp PPTase inh | JMJD2A Tudor | ALOX12 inh | HP1b chromo inh | G9a inh
CCN(CC)c1ccc(/C=N/NC(=O)c2ccccn2)cc1 | – | – | – | – | – | –
COc1ccc2[nH]cc(C(C(=O)O)N3CCN(CCOc4ccc(Cl)cc4)CC3)c2c1 (stereo unspecified) | · | · | · | – | · | ·
Oc1ccc(Nc2nc(-c3ccc(F)cc3F)cs2)cc1 | · | · | · | 7.9µM | · | ·
CNc1ccccc1C(C)(C)c1cc(-c2cccc(OC)c2)no1 | – | – | – | – | – | 1.6µM
Cc1csc2nc(CSc3ccc(Cl)cc3)cn12 | – | – | – | · | – | –[12.7 µM]
O=C(NC1CCCc2ccccc21)c1cc(Cl)nc(Cl)c1 (stereo unspecified) | · | · | · | – | · | ·
NC(C(=O)NC1C(=O)N2C(C(=O)O)=C(Cl)CSC12)c1ccccc1 (stereo unspecified) | · | – | · | · | · | ·
COC(=O)c1[nH]c2cc(C)ccc2c1NC(=O)CN1CCCc2ccccc21 | 44.7µM | ? | ? | – | – | ?
CN(Cc1ccc(F)cc1)Cc1ccc(N(C)C)cc1 | · | · | · | – | · | ·
CC1(c2ccccc2)N(Cc2ccc(O)cc2)C(=O)OC12CCN(C(=O)C1CCC1)CC2 (stereo unspecified) | · | · | · | – | · | ·
CCn1c(-c2ccc(OC)c(OC)c2)n[nH]c1=S | – | ? | 3.55µM | ? | – | 2µM
CCn1c(=O)cc(OCC(=O)N2CCN(c3ccc(C)cc3)C(C)C2)c2ccccc21 (stereo unspecified) | ? | · | – | – | – | 6.3µM
CC(=O)N1CCc2cc(Br)cc(S(=O)(=O)NCc3ccccn3)c21 | – | – | 79µM | – | – | ?
COc1ccccc1NC(=O)CN1CCN(CC(=O)Nc2ccc(F)cc2)CC1 | – | – | – | – | – | ?
COC(CNC(=O)c1cccc(-n2c(=S)[nH]c3cc(Cl)ccc3c2=O)c1)OC | ? | – | – | 1.8µM | – | –
COC(=O)c1sccc1NC(=S)N1CCC(C(N)=O)CC1 | · | 79.4µM | – | – | – | –
CN(C)c1ccc(/C=C/c2nc3ccccc3s2)cc1 | 32µM | – | 20µM | – | 40µM | –[0.501 µM]
COc1ccc(C=O)cc1COc1ccc(C)cc1[N+](=O)[O-] | ? | – | – | – | – | ?
Cc1ccc(C2Cn3nnc(-c4noc(-c5n[nH]c6c5CCCC6)n4)c3CO2)cc1 (stereo unspecified) | · | · | · | – | · | ·
CSc1ccccc1NC(=O)CN(C)C(=O)COc1cccc2cccnc12 | · | · | 22µM | – | – | ·
CC(=O)N1CCC(Cc2ccc(C(=O)O)cc2)CC1 | · | · | · | – | · | ·
Cc1ccc(C)c(-c2nnc(NC(=O)COc3ccccc3)o2)c1 | – | · | – | – | – | –
COc1ccc(OCCN2CCN(C(=O)c3cc(C4CC4)nc4ccccc34)CC2)cc1 | · | · | · | – | · | ·
CCOc1ccc(-c2nc(-c3nnn4c3COC(c3ccc(OC)cc3)C4)no2)cc1 (stereo unspecified) | · | · | · | – | · | ·
Cc1ccc2nsnc2c1NC(=O)c1ccc(Cl)cc1Cl | · | · | · | – | · | ·
SMILES | BAZ2B inh | Sfp PPTase inh | JMJD2A Tudor | ALOX12 inh | HP1b chromo inh | G9a inh
COc1ccc(C(=O)N2CCN(CC3CC3)[C@@H]3CS(=O)(=O)C[C@@H]32)c(C)c1 | · | · | · | – | · | ·
S=C(c1ccc2c(c1)OCO2)N1CCCCCC1 | – | – | – | – | – | 50.1µM
Cc1cccnc1NC(=S)Nc1ccc(F)cc1F | ? | 17.8µM | – | 15.8µM | – | 50.1µM
N[C@H]1CN(S(=O)(=O)c2ccc(OC(F)F)cc2)C[C@@H]1C1CC1 | · | · | · | – | · | ·
CC(C(=O)NC1CC1)N1CCN(Cc2cccc3cccnc23)CC1 (stereo unspecified) | · | · | · | – | · | ·
Cc1cc(NC(=O)CSc2c[nH]c3ccccc23)no1 | – | – | – | – | – | –
Cc1coc2c(C)c3oc(=O)c(CCC(=O)NCCC(=O)O)c(C)c3cc12 | 50.1µM | – | ? | – | – | –
CCCCn1nnnc1CSc1nnc(-c2ccccc2)n1-c1ccccc1 | · | · | · | – | · | ·
CCOC(=O)C1=C(C)NC(=S)NC1c1ccc(-c2cccc(Cl)c2C)o1 (stereo unspecified) | – | 56µM | – | ? | – | –[0.501 µM]
CCN(CC)CC(=O)c1ccc(-c2ccccc2)cc1 | – | – | ? | – | – | ?
CCC(=O)Nc1ccc2c(c1)ncn2-c1ccccc1OC | – | – | – | ? | – | 45µM
O=C(NC1CCCCNC1=O)c1cc(Cl)c2c(c1)OCCCO2 (stereo unspecified) | · | · | · | – | · | ·
CCN(CC)S(=O)(=O)c1cccc(-c2nnc(SCc3nnc(-c4cccs4)o3)n2N)c1 | – | – | – | – | – | 50.1µM
O=C1NC2=C(C(=O)c3ccccc32)C(c2ccccc2)N1 (stereo unspecified) | – | – | – | – | – | ?
COc1ccc(C(NC(=O)c2cc(OC)ccc2OC)c2ccccc2)cc1 (stereo unspecified) | – | – | – | ? | – | –
COc1ccc(-c2cn3nc(N4CCC(C(=O)N5CCN(C)CC5)CC4)sc3n2)cc1 | · | · | · | – | · | ·
NC(=S)N/N=C1\CC(c2ccc3c(c2)OCCCO3)Oc2ccc(F)cc21 (stereo unspecified) | 25µM | – | ? | 6.3µM | – | ·
O=C(CNc1ccc2c(c1)OCO2)N/N=C\c1ccccc1Cl | 50.1µM | – | ? | – | ? | ?
O=C(Nc1cccc(-c2nc3ccccc3c(=O)o2)c1)c1ccccc1 | – | – | 25.1µM | – | ? | –
C=CCN=c1scc(-c2ccco2)n1/N=C/c1ccc(O)c(O)c1O | 12.6µM | 7.08µM | 50.1µM | 17.8µM | 14.1µM | 7.94µM
O=C(Nc1cccc(Cl)c1N1CCCC1)c1ccc([N+](=O)[O-])o1 | ? | – | ? | – | – | 10µM
O=C1/C(=C/c2ccc(F)cc2)SC(=S)N1Nc1ncc(C(F)(F)F)cc1Cl | – | 50µM | 63µM | ? | – | 45µM
Cc1ccc(NC(=O)CC2C(=O)Nc3nc(-c4ccccc4)nn32)cc1C (stereo unspecified) | · | · | · | – | · | ·
N=c1n(CCN2CCCCC2)c2ccccc2n1CC(O)COc1ccccc1 (stereo unspecified) | – | – | – | – | – | –[2.33 µM]
Cc1ccc(OCc2nc(C#N)c(NCc3ccco3)o2)cc1 | 35µM | – | ? | ? | – | 50µM
NC(=O)C1(N2CCCCC2)CCN(c2nccc(-c3ccccn3)n2)CC1 | · | · | · | – | · | ·

Source: PubChem BioAssay (National Center for Advancing Translational Sciences (NCATS))
